Consider 37 molecules from PubChem BioAssay AID652115 (Broad Institute, 2013).

Structures are written as SMILES. The campaign covered roughly 330,000 compounds. About 3,800 (1.2%) were called active. Rule as the data show it: active = inhibition above about 15%; inconclusive = no clear call, values can overlap the other calls; inactive = below that. Shown is part of a subset that was picked to be rich in actives.

NAD-dependent protein deacylase sirtuin-5, mitochondrial (Homo sapiens), sequence (Q9NXA8 whole entry, looked up): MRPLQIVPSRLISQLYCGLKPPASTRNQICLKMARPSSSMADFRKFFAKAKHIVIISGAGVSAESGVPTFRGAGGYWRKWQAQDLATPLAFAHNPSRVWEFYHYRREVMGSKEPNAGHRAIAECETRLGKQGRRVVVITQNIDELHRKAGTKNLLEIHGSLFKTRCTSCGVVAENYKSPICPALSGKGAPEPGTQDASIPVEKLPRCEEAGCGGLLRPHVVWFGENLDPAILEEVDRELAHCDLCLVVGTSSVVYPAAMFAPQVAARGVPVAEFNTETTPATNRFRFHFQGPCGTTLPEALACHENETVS

The experiment has as its target NAD-dependent protein deacylase sirtuin-5, mitochondrial (Homo sapiens) (UniProt Q9NXA8). Kind of experiment: blockers of sirtuin-5 deacylase activity – biochemical, fluorescence imaging, single point, set 5, primary screen (AID 652115). To be noted: Purified SirT5, succinyl-peptide AMC, trypsin-coupled fluorescence; at 15 µM; active compounds read high.
One may read the inhibition as the relative decrease from the control value, in per cent. Take `O=C(N[C@H]1C=C[C@@H](CC(=O)N2CCN(c3ccccc3)CC2)O[C@@H]1CO)c1ccncc1`: the inhibition was -0.959% (inactive).

Regarding `COc1ccc(S(=O)(=O)Nc2ccc3c(c2)C(=O)N([C@H](C)CO)C[C@@H](C)[C@@H](CN(C)Cc2ccccc2)O3)cc1`, the inhibition was 3.29% (inactive).

For the molecule `CCCNC(=S)N1CCC(NC(=O)c2ccc(OC)cc2)CC1`, the inhibition is 2.19% (inactive).

Turning to `Cc1occc1C(=O)NNC(=S)NCC(C)C`, the inhibition is 19.4% (active).

In the case of `COc1ccc(CCNS(=O)(=O)c2ccc(F)cc2)cc1OC`, the inhibition is -1.59% (inactive).

As for `COc1ccc(Cl)cc1NC(=O)COC(=O)c1ccc(Br)o1`, the inhibition is 21% (active).

For `C[C@@H]1CN([C@@H](C)CO)C(=O)Cc2cc(NC(=O)CCCN(C)C)ccc2O[C@@H]1CN(C)Cc1ccc(-c2ccccc2)cc1`, the inhibition was -0.666% (inactive).

As to `COCC#Cc1cnc2c(c1)C(=O)N([C@H](C)CO)C[C@H](C)[C@H](CN(C)C(=O)CCN1CCCCC1)O2`, the inhibition was 9.41% (inactive).

`CC=Cc1ccc2n(c1=O)C[C@H]1[C@H](CO)[C@@H](C(=O)NCC3CC3)N(Cc3nccs3)[C@@H]21` (mixture of isomers): the inhibition is 1.01% (inactive).

As to `COc1ccc(CN(C)C[C@H]2Oc3c(NS(=O)(=O)c4ccccc4)cccc3C(=O)N([C@H](C)CO)C[C@@H]2C)cc1`, the inhibition is 6.84% (inactive).

For the molecule `C=CCN1C(=O)C(O)(CC(=O)c2ccccn2)c2ccccc21` (configuration not stated), the inhibition is 26.6% (active).

`CCCCNC(=O)C[C@@H]1C[C@@]2(C(=O)OCC)CCC=C2N(Cc2ccco2)C1=O`: the inhibition is 4.42% (inactive).

In the case of `CCCNC(=O)N1[C@@H](C#N)[C@H](c2ccc(-c3ccc(C(=O)N(C)C)cc3)cc2)[C@@H]1CO`, the inhibition is 4.75% (inactive).

As to `CCc1nnc(NS(=O)(=O)c2ccc(NC(=S)NC(=O)/C=C/c3cccs3)cc2)s1`, the inhibition was 9.43% (inactive).

As for `COCC#Cc1ccc2c(c1)O[C@H](CN(C)C(=O)CN(C)C)[C@@H](C)CN([C@H](C)CO)S2(=O)=O`, the inhibition is 1.54% (inactive).

As to `COc1ccc(NC(=O)N(C)C[C@@H]2OCCCC[C@H](C)Oc3ccc(NC(=O)c4ccccc4)cc3C(=O)N([C@H](C)CO)C[C@H]2C)cc1`, the inhibition was 3.2% (inactive).

In the case of `O=C(C1CCC1)N1CC(=O)N2[C@@H](CO)[C@@H](c3ccc(C#Cc4cccc(F)c4)cc3)[C@@H]2C1`, the inhibition is -4.53% (inactive).

For `COCC(=O)N(C)C[C@@H]1Oc2cc(C#Cc3cccnc3)ccc2S(=O)(=O)N([C@H](C)CO)C[C@H]1C`, the inhibition was -3.01% (inactive).

For `COc1ccc(S(=O)(=O)Nc2ccc3c(c2)C(=O)N([C@@H](C)CO)C[C@H](C)[C@H](CN(C)S(=O)(=O)c2ccc(F)cc2)OCCCC[C@@H](C)O3)cc1`, the inhibition is 11.3% (inactive).

For the molecule `CC(Oc1ccc(F)cc1F)C(=O)/C=C/N(C)C` (configuration not stated), the inhibition was 38.2% (active).

Consider `CC(C)NC(=O)N1CC(=O)N2[C@@H](CO)[C@H](c3ccc(C#CCN(C)C)cc3)[C@@H]2C1`, for which the inhibition was -1.28% (inactive).

As for `CCCNC(=O)C[C@H]1CC[C@@H]2[C@H](COC[C@H](O)CN2CC2CCCCC2)O1`, the inhibition is -1.9% (inactive).

With `CN1c2ccc(C3=CCCCC3)cc2[C@@H]2[C@@H](CCN2S(=O)(=O)c2ccccc2F)[C@H]1CO`, the inhibition is 3.11% (inactive).

Turning to `NC(=O)c1ccc(Nc2ccc3nonc3c2[N+](=O)[O-])cc1`, the inhibition is 2.49% (inactive).

Consider `CO[C@@H]1CC[C@@H]2CCOc3c(C#N)cccc3C(=O)N(C)C[C@@H](C)C(=O)N(C)C[C@@H]1O2`, for which the inhibition is 0.964% (inactive).

`CS(=O)(=O)Nc1ccc2c(c1)[C@H]1C[C@@H](CC(=O)NCCc3ccccc3)O[C@@H](CO)[C@H]1O2`: the inhibition was 21.9% (active).

On to `CCCNC(=O)N1[C@H](CO)[C@@H]2c3ccccc3N(C(=O)C3CC3)C[C@@H]21`, for which the inhibition is 1.05% (inactive).

Turning to `C[C@H](CO)N1C[C@H](C)[C@@H](CN(C)S(=O)(=O)c2ccccc2F)Oc2ncc(C#Cc3ccccc3F)cc2C1=O`, the inhibition is 2.94% (inactive).

In the case of `CCNC(=O)C[C@@H]1CC[C@H]2[C@@H](COC[C@@H](O)CN2C(=O)c2cc(Cl)cc(Cl)c2)O1`, the inhibition is -2.11% (inactive).

With `O=C([C@H]1[C@H](CO)[C@H]2Cn3c(ccc(C4=CCCCC4)c3=O)[C@@H]1N2)N1CCCCC1`, the inhibition is -11.2% (inactive).

As to `CCCC#Cc1ccc2c(c1)O[C@@H](CN(C)S(=O)(=O)c1cccc(OC)c1)[C@H](C)CN([C@@H](C)CO)S2(=O)=O`, the inhibition is 0.047% (inactive).

With `CCCNC(=O)N(C)C[C@H]1Oc2ncc(-c3cccc(C#N)c3)cc2C(=O)N([C@@H](C)CO)C[C@H]1C`, the inhibition is 0.845% (inactive).

With `Clc1ccc(Nc2ccc3ccccc3n2)cc1`, the inhibition is -0.101% (inactive).

For `CC(=O)c1ccc(NC(=O)Cn2c(=O)oc3ccccc32)cc1`, the inhibition was -1.5% (inactive).

`CO[C@H]1CN(C)C(=O)c2cc(NS(C)(=O)=O)ccc2OC[C@@H](C)N(Cc2ccccc2)C[C@@H]1C`: the inhibition was -4.85% (inactive).

Regarding `Cc1ccccc1NC(=O)CN1C(=O)N/C(=C\c2cccn2-c2cccc(C(=O)O)c2)C1=O`, the inhibition is 18.5% (active).

Regarding `COc1ccc(S(=O)(=O)NCC(=O)NCc2cc(=O)n(C)c(=O)n2C)cc1F`, the inhibition was -2% (inactive).
